From PubChem BioAssay (EPA / NIEHS)
Inconclusive results are not listed. Activity calls are given as the source filed them. Rule for the calls: active = hit-call score of the fitted dose curve at least 0.9, where 1 is the maximum; inconclusive = response in the unintended direction; inactive = score below 0.9.

Each compound was assayed on Thyroperoxidase (TPO), gene 445522 (assay: CCTE_Simmons_GUA_TPO: CCTE's Guaiacol Assay for Thyroperoxidase (TPO) Inhibition, Simmons Lab (AID 2283750)).
In short: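 Porcine thyroid microsomes (25 ug) in 200mM potassium phosphate, preincubated 30 s at 37C with compound (8 concentrations, 5 nM–87.5 uM) and 35mM guaiacol; 1mM H2O2 starts reaction. Absorbance change at 450nm over first 80 s; loss of signal versus DMSO, three replicates.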
In the case of `CCOc1nc(F)cc2nc(S(=O)(=O)Nc3c(Cl)cccc3Cl)nn12`, the AC50 is reported as 55 µM (active).
With `COC(=O)NS(=O)(=O)c1ccc(N)cc1` the AC50 was 136 µM (active).
In the case of `COP(=S)(OC)Oc1ccc([N+](=O)[O-])c(C)c1`, the outcome is reported as “inactive”.
